Reference: PubChem BioAssay (Tox21)
Where “and” joins values, the source holds several entries; their conditions need not be identical. Equal values may be shown once. Inconclusive results are not listed. Entries that show only a call come without a potency. A structure can be active in one record and inactive in another. Calls of active or inactive are those of the source. Calls follow the shape of the dose curve; as a rule, active = well fitted inhibition curve with a large enough effect in the signal ratio in the repeat runs (not every such curve was filed as active); inconclusive = weak or mixed curves, or effect the other way; inactive = no such curve, though single readings can be large or run the other way; the % refers to the signal ratio.

Target: Peroxisome proliferator-activated receptor delta (Homo sapiens) (UniProt Q03181)
Sequence (Q03181 whole entry, looked up): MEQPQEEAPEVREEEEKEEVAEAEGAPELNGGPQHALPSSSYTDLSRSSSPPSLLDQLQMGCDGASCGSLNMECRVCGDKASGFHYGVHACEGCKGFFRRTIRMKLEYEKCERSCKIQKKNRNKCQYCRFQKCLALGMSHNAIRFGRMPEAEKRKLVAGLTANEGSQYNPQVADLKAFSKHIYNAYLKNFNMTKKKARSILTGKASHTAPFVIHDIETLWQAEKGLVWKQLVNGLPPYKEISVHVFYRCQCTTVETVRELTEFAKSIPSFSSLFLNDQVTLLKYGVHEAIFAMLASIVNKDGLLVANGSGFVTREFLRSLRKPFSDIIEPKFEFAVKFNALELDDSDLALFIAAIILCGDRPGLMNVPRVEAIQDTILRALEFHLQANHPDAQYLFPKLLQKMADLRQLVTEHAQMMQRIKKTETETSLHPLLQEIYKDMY
Test: qHTS assay to identify small molecule antagonists of the peroxisome proliferator-activated receptor delta (PPARd) signaling pathway (AID 743215);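 also: cells stimulated with agonist L165041 at 300 nM final during compound exposure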
Conditions: HEK293H PPARd-UAS-bla, beta-lactamase FRET ratio, antagonist, 17 h; series mostly up to 62 µM; ratio activity, negative = inhibition: at the top concentration
From the text: U.S. Tox21 Program National Center for Advancing Translational Sciences [NCATS] NIH Chemical Genomics Center [NCGC] U.S. Environmental Protection Agency [EPA] National Institutes of Environmental Health Sciences [NIEHS] National Toxicology Program [NTP] U.S. Food and Drug Administration [FDA] Tox21 Assay Overview: The peroxisome proliferator-activated receptors (PPARs) are lipid-activated transcription factors of the nuclear receptor superfamily with three distinct subtypes namely PPAR alpha, PPAR delta (PPARd) and PPAR gamma. All these subtypes heterodimerizes with Retinoid X receptor (RXR) and have different physiological functions. […] To identify the compounds that inhibit PPAR-delta signaling, GeneBLAzer PPAR delta UAS-bla HEK293H cell line (Invitrogen, Carlsbad, CA, USA) containing a beta-lactamase reporter gene under the control of an Upstream Activator Sequence (UAS) was used to screen the Tox21 compound library.
Tox21 Assay Protocol Summary: PPARd-bla cells were dispensed at 3000 cells/5uL/well in 1536-well black wall/clear bottom plates using a Multidrop Combi (Thermo Fisher Scientific, Waltham, MA) dispenser. After the assay plates were incubated at 37 C and 5% CO2 for 5 h, 23 nL of compounds dissolved in DMSO, positive controls or DMSO only was transferred to the assay plate by a Pintool station (Kalypsys, San Diego, CA), followed by addition of 1ul L165041 (300 nM, final concentration in the wells). The assay plates were incubated at 37 C for 17 h, and then 1 uL of LiveBLAzerTM B/G FRET substrate was added using a Bioraptr Flying Reagent Dispenser (FRD) workstation (Beckman Coulter, Indianapolis, IN, USA). The assay plates were incubated at room temperature for 2 h and fluorescence intensity was measured by an Envision plate reader (PerkinElmer, Shelton, CT).
Potency is read from the fitted curve at half-maximal effect.

Compound | Potency | ratio activity, negative = inhibition
Nc1ccccc1[N+](=O)[O-] | inactive | –
COc1ccc(Cl)cc1C(=O)NCCc1ccc(S(=O)(=O)NC(=O)NC2CCCCC2)cc1 | – | -5.44% (inactive)
O=S1(=O)CC=CC1 | inactive | –
O=C(O)c1ccccc1C(c1ccc(O)cc1)c1ccc(O)cc1 | – | -3.23% (inactive)
O=C(O)CCCCCCCCCCC(=O)O | inactive | –
CCC(O)OCCCOC (stereo not given) | inactive | –
O=C(CC(C(=O)OC1CCCCC1)S(=O)(=O)O)OC1CCCCC1 (stereo not given) | inactive | –
O=C(OCCOCCOC(=O)c1ccccc1)c1ccccc1 | inactive | –
Cc1cccc(O)c1 | inactive | –
Cc1cc(C)c(C)cc1C | – | 0.763% [at 80.4 µM] (inactive)
O=c1[nH]c(=O)n([C@H]2CCCO2)cc1F | inactive | –
CCCCC(CC)CO (stereo not given) | inactive | –
COc1ccc(Nc2ccccc2)c(C)c1 | inactive | –
c1c[nH]cn1 | – | 0.64% (inactive)
ON=C1CCCCC1 | inactive and 43.6 µM (active) | –
O=C(O)c1cc(O)c(O)c(O)c1 | – | 4.28% (inactive)
CCOC(=O)NNc1nncc2ccccc12 | inactive | –
CCCCN(CCCC)CCCC | inactive | –
Cc1ccc(N(C)C)cc1 | – | 2.84% (inactive)
CCCCC(CC)COC(=O)C(C#N)=C(c1ccccc1)c1ccccc1 (stereo not given) | inactive | –

Compound | Potency | ratio activity, negative = inhibition
CC(C)(C)[C@@H](O)[C@@H](Cc1ccc(Cl)cc1)n1cncn1 | – | 0.608% (inactive)
N[C@@H](Cc1cc(I)c(Oc2cc(I)c(O)c(I)c2)c(I)c1)C(=O)O | – | -1.33% (inactive)
CCCC(C)=O | inactive | –
C#C[C@]1(O)CC[C@H]2[C@@H]3CCC4=CC(=O)CC[C@@H]4[C@H]3CC[C@@]21C | – | 4.88% (inactive)
O=C(O)[C@H](O)[C@@H](O)[C@H](O)[C@H](O)CO | inactive | –
O=C(O)c1cc(C(=O)O)cc(S(=O)(=O)O)c1 | inactive | –
CC(C)(N)CO | inactive | –
Cc1ccc2oc(=O)ccc2c1 | – | 8.04% [at 80.4 µM] (inactive)
CSCCC=O | – | -10% [at 80.4 µM] (inactive)
CC[C@H](C)C(=O)O[C@H]1C[C@@H](C)C=C2C=C[C@H](C)[C@H](CC[C@@H]3C[C@@H](O)CC(=O)O3)[C@H]21 | inactive | –
COc1ccc(NC(C)=O)cc1N | inactive | –
O=C=NCCCCCCN=C=O | inactive | –
O=C1CCC(N2C(=O)c3ccccc3C2=O)C(=O)N1 (stereo not given) | inactive | –
CC(=O)Nc1ccccc1 | inactive | –
CCCCCCCC(=O)OC | inactive | –
C=C(C)C(=O)O[C@H]1C[C@@H]2CC[C@@]1(C)C2(C)C | inactive | –
C[C@H]1C[C@H]2[C@@H]3CCC4=CC(=O)C=C[C@]4(C)[C@@]3(F)[C@@H](O)C[C@]2(C)[C@@]1(O)C(=O)CO | inactive | –
C[Si](O[Si](C)(C)C)O[Si](C)(C)C | inactive | –
O=C(Oc1ccccc1)c1ccccc1 | – | -13.5% (inactive)
CCCCC(CC)COC(=O)CCCCC(=O)OCC(CC)CCCC (stereo not given) | – | -1.24% (inactive)
